About 13,000 (27%) of roughly 48,000 compounds showed an effect of 50% or more. This is one part of the list.
tested on: Wolbachia pipientis; test: Anti-Wolbachia Cell-Based Screen; format: functional; set-up: scale not given: in the data most compounds retested in dose-response had high values; settings: 5 µM

| Structure (SMILES) | Percent Effect [%] |
| --- | --- |
| COCC(=O)N1CCCCC1c1nc(N(C)C)ncc1-c1cc(C)no1 (configuration not stated) | 90.99 |
| Cc1ccc(-c2nc(CSCCC(=O)NC(N)=O)co2)cc1 | 98.78 |
| NC(=O)CN(CC(=O)NCc1cc(F)cc(F)c1)C1CCCC1 | 2.456 |
| O=C(OCCF)c1cccc(C(=O)N2CCCC2)n1 | 7.504 |
| Cc1nc(CNC(=O)CC2C(=O)NCCN2CCC(C)C)n[nH]1 (configuration not stated) | 13.35 |
| CCn1ccnc1CN1CCN(c2ncnc3ccccc23)CC1 | 5.306 |
| O=C(CNc1ccc(F)cc1OCC(F)(F)F)NCC(F)(F)F | -7.353 |
| Cc1ccc(CCNC(=O)NC2CCN(CC(F)(F)F)C2=O)cn1 (configuration not stated) | -2.04 |
| CCN1CCN(C2CCN(Cc3noc(C)n3)CC2)C1=O | 2.974 |
| Cc1nsc(N2CCCN(C(=O)NCc3cccnc3)CC2)n1 | -3.745 |
| CCCN(C(=O)COCC)c1cccc(C)c1 | -29.78 |
| CCOc1ccc(-c2c(-c3ccccc3)ncn2C2CCNC2)cn1 (configuration not stated) | 5.482 |
| CNC(=O)N1CCc2cc(C(=O)NCC3CC3)c(NC(C)C)nc2CC1 | 0.2326 |
| O=C(N[C@@H]1CN(Cc2cccs2)[C@@H]2COC[C@@H]21)C1CCC1.O=C(O)C(F)(F)F | -6.502 |
| O=c1[nH]nc2c(S(=O)(=O)N3CCCCCC3)cccn12 | 159 |
| CN(C)CCN1CCO[C@H]2CCN(C(=O)c3cccs3)CC[C@@H]21.O=C(O)C(F)(F)F.O=C(O)C(F)(F)F | -1.673 |
| CC(Cc1ccco1)NC(=O)Nc1ccc(S(C)(=O)=O)nc1 (configuration not stated) | -6.327 |
| Cc1ccc(C(C(=O)O)N(C)CCCN2CCOCC2)c(C)c1 (configuration not stated) | -9.259 |
| O=C(Nc1cccc(-c2cscn2)c1)N1CCC2(CC1)CC(O)CO2 (configuration not stated) | -8.053 |
| N#CC1(NC(=O)CN2CCc3c(ncn3C3CC3)C2)CCCC1 | -4.395 |
| CC(C)n1cnc2c1C(C(=O)N1CCCC1)N(CC1CC1)CC2.O=C(O)C(F)(F)F (configuration not stated) | 12.69 |
| CNC(=O)NC(=O)COc1c(C(C)=O)ccc(Cl)c1Cl | 18.02 |
| Cc1noc([C@@H]2CC[C@@H]3[C@@H](CCN3c3nnc(C)s3)O2)n1.O=C(O)C(F)(F)F | 108.3 |

| Structure (SMILES) | Percent Effect [%] |
| --- | --- |
| O=C(CS(=O)(=O)Cc1ccccc1)NCc1ccccc1F | -49.77 |
| Cc1nn(C)c(Cl)c1C1CCCN1C(=O)c1ccc2nncn2c1 (configuration not stated) | -0.8221 |
| Cc1n[nH]c(C)c1CCN(C)C(=O)C(c1cccnc1)N1CCOCC1 (configuration not stated) | 1.239 |
| Cn1cnc(-c2nc(C(=O)NCCN3CCCC3)c3ccccn23)c1 | -11.17 |
| CN(Cc1ccc(C(N)=O)cc1)c1ccc(C(F)(F)F)cn1 | 16.53 |
| COCCOc1ccccc1C(=O)N1CCCCC1c1nccs1 (configuration not stated) | 1.225 |
| O=C(CC1CCCCC1)NC1CCCc2nc(N3CCOCC3)ncc21 (configuration not stated) | 100.9 |
| CC(c1nccs1)N(C)S(=O)(=O)NCc1ccccc1 (configuration not stated) | 97.09 |
| Cc1cc(C(=O)N2CCCCC2C)ccc1NCC(=O)N1CCOCC1 (configuration not stated) | -5.879 |
| NC(=O)C1CCN(C(=O)CCCc2ccc(Cl)c(Cl)c2)CC1 | -6.164 |
| CNC(=O)CCc1cc(C2CCN(c3cnccn3)CC2)nc(C)n1 | 127.7 |
| CCc1n[nH]c(SCC(=O)N2CCc3[nH]nc(C4CCC4)c3C2)n1 | -5.998 |
| NC(=O)C(NCc1cccs1)c1ccccc1 (configuration not stated) | 8.593 |
| Cc1nn(C)c(C)c1CCC(=O)NCc1csc(N2CCCC2)n1 | -4.027 |
| CC(C)(CNc1ccc(S(=O)(=O)C(F)F)cc1)N1CCOCC1 | 2.444 |
| COC1CCN(C(=O)COC(C)=O)CC(=O)N(C)c2ccccc21 (configuration not stated) | 102.8 |
| CCN(CCc1nccs1)C(=O)c1ncoc1C | -4.771 |
| CN1C[C@@H](NC(=O)c2ccccc2)C[C@H]1c1nc(-c2cnccn2)no1 | -2.532 |
| Cc1ccccc1[C@@H]1CN(Cc2nc3ncccn3n2)C[C@H]1C(=O)O | -5.6 |
| CC(C)n1[nH]c(=O)c2c1NC(=O)CC2c1cccnc1 (configuration not stated) | 10.81 |
| CC(C)c1nnc2n1CCN(C(=O)c1ccc3c(c1)NC(=O)CO3)C2 | 2.374 |
| CC(C)COCC1CN(Cc2ccc3c(c2)OCO3)Cc2ncn(C)c21.O=C(O)C(F)(F)F.O=C(O)C(F)(F)F (configuration not stated) | 29.31 |
| CC(C)N1CCc2ncn(C(C)C)c2C1C(=O)NCCN1CCCC1 (configuration not stated) | -11.46 |

| Structure (SMILES) | Percent Effect [%] |
| --- | --- |
| CCn1nc(C)c(CCNC(=O)C2CCCN(CC(N)=O)C2)c1C (configuration not stated) | -1.587 |
| O=C(c1cccnc1O)N1CCOC(Cc2cccc(C(F)(F)F)c2)C1 (configuration not stated) | 16.06 |
| COC(CNC(=O)c1cn(C)nn1)c1ccccc1C (configuration not stated) | -14.48 |
| Cc1csc(C(=O)N2CCC(O)(CN3CCc4ccccc4C3)C2)c1 (configuration not stated) | 114.3 |
| COCc1cc(NCc2ccccc2OC)ncn1 | -8.883 |
| Cn1cc(C(=O)CC2CCCN2C(=O)c2ccc(Cl)o2)cn1 (configuration not stated) | 3.308 |
| CCNC(=O)CCN1CCC(c2cc(N3CCOCC3)nc(C)n2)CC1 | 2.574 |
| CCc1ccc(CNC(=O)CCNc2ncccn2)s1 | 5.252 |
| COCC1c2c(cnn2C)CCN1C(=O)c1cccn1C.O=C(O)C(F)(F)F (configuration not stated) | 106 |
| Cc1cc(CN2CCCC(Cn3cncn3)C2)on1 (configuration not stated) | 123.2 |
| CCc1ccc(CN(C)C(=O)c2ccc(CSc3nnc[nH]3)o2)nc1 | -27.23 |
| Cc1nc(-c2cn(CCN)nn2)n(-c2ccc3c(c2)CCC3)n1 | -87.51 |
| NCCN1C(=O)CC[C@H]2CN(Cc3ccc4occc4c3)CC[C@H]21 | -1.233 |
| COC(CNC(=O)N1CCC(n2cncn2)CC1)c1ccccc1 (configuration not stated) | 1.274 |
| O=C(O)C(F)(F)F.O=C(O)C(F)(F)F.c1cncc(C2COC3(CCN(CC4CC4)CC3)C2)c1 (configuration not stated) | 1.552 |
| CS(=O)(=O)NCCC(=O)Nc1ccccc1N1CCc2ccccc21 | 4.986 |
| Cc1nc(NCc2nccn2C)cc(C2COCCN2)n1 (configuration not stated) | 145.4 |
| CN1CCCC(c2nc3c([nH]2)CC(C)(C)CNC3=O)C1 (configuration not stated) | -16.77 |
| CC(C)C(=O)N1CCC(C)(c2cc[nH]n2)CC1 | 145.9 |
| COCCCNC(=O)C(C)n1nc(-c2ccco2)cc(N)c1=O (configuration not stated) | 133.4 |
| CC(C)OCc1ncn2c1CN(Cc1cnn(C)c1)CCC2.O=C(O)C(F)(F)F | -6.941 |
